# Source: PubChem BioAssay (several laboratories)
# BoNT-A LC inh2 – inhibitors of Botulinum neurotoxin A light chain protease; multiplex microsphere protease substrate cleavage, flow cytometry; inhibition, % at 10 µM; 360,000 tested, 0.17% active; further: plate controls were buffer without enzyme for full effect and enzyme alone for no effect
# SSB-PriA inh – blocks PriA binding to SSB C-terminal tail. AlphaScreen SSBct-PriA binding, biotinylated peptide. inhibition, % at 33 µM. 430,000 tested, 0.6% active. AID 1272365; in the data active means inhibition mostly above about 37%, no sharp cut-off; inactive means mostly below about 20%;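 further: plate controls were negative control peptide for no effect and reference peptide for full effect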
# BoNT-F LC inh – BoNT F light chain protease inhibition; 360,000 tested, 0.22% active; Multiplex microsphere protease cleavage assay, flow cytometry; AID 588497; inhibition, % at 10 µM; in the data active means inhibition above about 35%, passing the limit was not always enough; inconclusive means no clear call, values can overlap the other calls; further: plate controls were buffer without enzyme for full effect and enzyme alone for no effect
# Anthrax LF inh2 – inhibitors of Bacillus anthracis lethal factor protease; P15917; multiplex microsphere protease cleavage assay, LF; inhibition, % at 10 µM; 360,000 tested, 0.12% active; AID 588501; further: plate controls were buffer without enzyme for full effect and enzyme alone for no effect
# Autofluor counter – compound fluorescence in toxin protease inhibitor counterscreen. compound autofluorescence counterscreen, microsphere flow cytometry; active compounds read high. fluorescence intensity (test concentration not listed). 360,000 tested, 3.1% active; in the data active means fluorescence intensity above about 16000; inconclusive means no clear call, values can overlap the other calls
# * hit, by the source's call; ? = inconclusive; nt = not tested or not shown; ! = a repeat was not active. This is a sample that favours compounds with a hit; in the whole collection about 3.1% have one here. Unless noted, no stated cut-off is given here; in the data, active means inhibition above about 30%; inconclusive means no clear call, values can overlap the other calls; inactive means below that.
SMILES,BoNT-A LC inh2,SSB-PriA inh,BoNT-F LC inh,Anthrax LF inh2,Autofluor counter
NC1CCCCC1N=Cc1c(O)n(CCc2ccc(F)cc2)c(=O)[nH]c1=O (stereo unspecified),3.0,-8.8,45.0*,-6.3,?
CSc1nc(NC(C)C)c2cnn(CCNC(=O)/C=C\c3ccc4c(c3)OCO4)c2n1,nt,5.0,nt,nt,nt
CC(=O)Nc1ccc(NC(=O)c2cc(=O)c3ccccc3o2)cc1,1.6,-0.7,-3.6,1.6,5241
O=C(NC(=O)c1cccc(OC(F)(F)C(F)F)c1)OC1CCS(=O)(=O)C1 (stereo unspecified),-0.4,6.7,0.8,1.4,24101*
COCCCNC(=S)NNC(=S)Nc1ccc(F)cc1F,?,-2.7,-0.2,-1.4,21111*
COc1ccc(NC(=O)CSc2nc3ccccc3n2-c2ccccc2)c([N+](=O)[O-])c1,0.0,41.7*,-5.2,0.3,2609
Cc1cccc(C)c1NC(=O)CSc1ncc(-c2cccc(Br)c2)o1,nt,-5.0,nt,nt,nt
CN(C)CCNc1nc(-c2ccco2)c2c(c1C#N)CC(C)(C)OC2,-2.1,-23.7,-0.9,1.8,24132*
O=C1CN(C(=O)CN2CCN(S(=O)(=O)c3ccccc3)CC2)c2ccccc2N1,0.1,nt,-0.2,0.2,3525
Cc1cc(C)n(CCC(=O)O)n1,nt,-15.0,nt,nt,nt
NS(=O)(=O)c1ccc(NC(=S)Nc2ccc(OCc3ccccc3)cc2)cc1,-1.4,-8.6,-0.1,-1.5,4131
N#Cc1cnc(-c2ccccn2)nc1N,nt,82.8*,nt,nt,nt
Cc1ccc(CSc2nnc(-c3ccco3)n2N)cc1,-0.3,-2.0,1.1,-1.7,23093*
CC(C(=O)NCc1nc2ccccc2[nH]1)n1nc(-c2ccc(F)cc2)ccc1=O (stereo unspecified),nt,-8.0,nt,nt,nt
CCN1CCN(CC(=O)Nc2cc(C(F)(F)F)ccc2OCCOC)CC1,-0.3,4.3,-5.7,-5.4,4318
CC(NC(=O)COC(=O)Cc1ccsc1)C1CC2CCC1C2 (stereo unspecified),-2.7,-4.8,-4.4,-1.6,24292*
Cc1cccc(-n2c(-c3csc(C(C)C)c3)n[nH]c2=S)c1,7.2,4.9,9.4,-10.7,20031*
Cc1cc(C(=O)Nc2nc(-c3ccccn3)cs2)c(C)s1,nt,62.1,nt,nt,nt
COc1cc2c(cc1OC)CN(S(=O)(=O)c1ccc(C(C)(C)C)cc1)CC2,nt,-11.0,nt,nt,nt
Cc1cc(C)c(C(=O)COC(=O)[C@H](C)Nc2ccc(C(F)(F)F)cc2[N+](=O)[O-])c(C)c1,0.9,-0.8,1.5,-1.3,21371*
O=C(NCc1cccs1)c1sccc1S(=O)(=O)N1CCN(c2ccccc2)CC1,nt,-12.0,nt,nt,nt
CCN(CC)CCNN=C(C)c1c(O)[nH]c(=O)[nH]c1=O,nt,-1.9,nt,nt,nt
CCc1nc(N2CCCCC2)c2oc3ccccc3c2n1,-3.8,-25.1,-4.5,-1.9,23515*
O=C(Cc1cccs1)N1CCC2(CC1)OCCO2,-1.9,0.8,-0.9,-0.5,20223*
O=C(NCC1CCCN1c1ccccc1)c1c[nH]c2ccccc12 (stereo unspecified),nt,53.0*,nt,nt,nt
SMILES,BoNT-A LC inh2,SSB-PriA inh,BoNT-F LC inh,Anthrax LF inh2,Autofluor counter
Cc1cccc(NC(=O)c2ccccc2-c2ccccc2)c1,0.7,-8.1,3.6,-8.6,3287
O=C(Cc1ccc(F)cc1)Nc1ccc2c(c1)CN(S(=O)(=O)c1ccccc1)CC2,nt,-6.0,nt,nt,nt
O=C(CSc1cccc2cccnc12)Nc1ccc(C(=O)O)cc1,nt,133.0*,nt,nt,nt
Cc1cc[n+]2c3c(cccc13)CCC2,-0.2,4.0,-4.9,-11.6,20480*
O=C(NCCCN1CCOCC1)c1ccc(CS(=O)(=O)Cc2ccc(Cl)cc2)o1,-2.8,-8.3,-6.2,-3.0,20919*
COc1ccc(C(CCN2CCN(c3ccccc3)CC2)c2c(OC)cc(OC)c3c(-c4ccccc4)cc(=O)oc23)cc1 (stereo unspecified),-0.6,-1.3,-8.5,-8.2,4236
COc1ccc(-c2nc(C#N)c(N3CCN(c4ccccc4)CC3)o2)cc1,-0.6,15.4,-13.2,-12.9,5922
O=C(Nc1ccc2c(=O)c3cccc(Cl)c3oc2c1)c1cccc([N+](=O)[O-])c1,nt,2.0,nt,nt,nt
Cn1c(=O)oc2ccc(S(=O)(=O)NC(c3cccnc3)C3CCOCC3)cc21 (stereo unspecified),nt,-19.0,nt,nt,nt
O=C(Nc1cnn(CC2CCOCC2)c1)c1cc2ccccc2[nH]1,nt,-2.0,nt,nt,nt
O=C(O)CCCC(=O)Nc1ccc(Cl)cc1,1.4,-16.3,-0.1,0.3,3294
CN1C(=O)C2(Nc3ccccc3-c3nc4ccccc4n32)c2ccccc21 (stereo unspecified),-1.6,-1.5,-2.1,-4.8,23406*
COc1ccc(S(=O)(=O)N2CCN(CCNC(=O)c3ccc(C(F)(F)F)cc3)CC2)cc1,nt,6.0,nt,nt,nt
Cc1ccc(Sc2nnc(Cc3ccccc3)c3ccccc23)cc1,?,2.1,-0.4,-5.1,22795*
CN1C/C(=C\c2ccc(N3CCOCC3)cc2)C(=O)/C(=C/c2ccc(N3CCOCC3)cc2)C1,33.5*,-16.9,6.8,32.8*,9043
FC(F)(F)c1cccc(NC(=S)NCCc2ccccn2)c1,0.7,-10.9,-1.2,-5.6,21974*
COc1ccc([N+](=O)[O-])cc1NC(=O)CCCSc1ccc(Cl)cc1,nt,-2.0,nt,nt,nt
Cc1ccc(S(=O)(=O)N2C(=O)CCC2C(=O)N2CCN(C)CC2)cc1 (stereo unspecified),0.7,-4.6,2.9,-0.1,22032*
CCOC(=O)C1C(=O)C=C(/C=C/c2ccccc2)CC1c1ccc(Cl)cc1 (stereo unspecified),?,-22.7,-3.8,-3.8,16539*
CC(C)C(=O)N1CCCc2ccc(NC(=O)C(=O)NC3CCCCC3)cc21,nt,1.0,nt,nt,nt
COc1ccccc1N1CCN(C(=O)CSc2ncccc2-c2nc3ccccc3[nH]2)CC1,3.9,9.6,-0.8,5.2,21668*
COc1cc(NCCCC(C)N)c2ncccc2c1 (stereo unspecified),0.0,49.2*,-48.1,-25.4,2363
O=Cc1ccc(N2CCCC2)c([N+](=O)[O-])c1,-0.9,6.2,-14.6,0.5,5403
CCC1CCCCN1C(=O)Cn1c(=O)n(CCC(=O)NCc2ccco2)c(=O)c2sccc21 (stereo unspecified),0.0,4.2,-3.7,2.0,10086
CCCN(Cc1ccsc1)C(=O)Nc1cc(Cl)ccc1OC,nt,-8.0,nt,nt,nt
SMILES,BoNT-A LC inh2,SSB-PriA inh,BoNT-F LC inh,Anthrax LF inh2,Autofluor counter
Cc1ccc(C)c2[nH]c(=O)c(CCNC(=S)NCCn3ccc4ccccc43)cc12,nt,-3.0,nt,nt,nt
Cc1oc(-c2ccccc2F)nc1CN1CCC(C(=O)NC2CCCCCCC2)CC1,1.0,-2.7,2.5,-1.4,16243*
Cc1cccc(CS(=O)(=O)Nc2ccc3c(c2)N(C)C(=O)C(C)(C)CO3)c1,nt,9.0,nt,nt,nt
Nc1c(C(=O)c2ccc(Br)cc2)sc2nc3c(cc12)CCC3,nt,-8.0,nt,nt,nt
N/C(=N\OC(=O)Cc1ccc(-c2ccccc2)cc1)c1cccc([N+](=O)[O-])c1,-0.6,nt,-4.4,-4.3,16257*
CC(=O)NC(=Nc1nc(C)cc(C)n1)Nc1ccccc1Cl,nt,5.4,nt,nt,nt
S=C1NC2(CCCCC2)Cc2ccccc21,0.9,44.1*,1.8,-2.3,7919
O=C(CSc1cccc2cccnc12)Nc1ccccc1,nt,44.1,nt,nt,nt
COc1nn(C)cc1C(=O)NCc1cc(-c2ccc3c(c2)OC(C)C3)on1 (stereo unspecified),nt,-10.0,nt,nt,nt
COc1cc(C(=O)NC2CCN(Cc3nnnn3Cc3cccs3)CC2)cc(OC)c1OC,0.7,-0.7,0.8,-7.5,22671*
